Laboratory results: PubChem BioAssay AID1851 (National Center for Advancing Translational Sciences (NCATS), 2009)
Among all 16,000 compounds or so, about 4,000 (25%) were called active. Another 26% or so got no clear call; they are omitted. These entries were drawn from the full list. Values without a mark were called inactive. The call rests on the fitted dose curve; in most records, active means well fitted curve in the direction sought with a large enough effect; inconclusive means small, poorly fitted or top-dose-only effect, or effect the other way; inactive means no such curve, though single readings can be large or run the other way.

target: Cytochrome P450 2C9 (Homo sapiens) (UniProt P11712); assay: Cytochrome panel assay with activity outcomes; conditions: recombinant CYP, pro-luciferin dealkylation, luminescence, p450-cyp2c9; series mostly up to 57.1 µM; activity, negative = inhibition: at the top concentration
Sequence (P11712 whole entry, looked up): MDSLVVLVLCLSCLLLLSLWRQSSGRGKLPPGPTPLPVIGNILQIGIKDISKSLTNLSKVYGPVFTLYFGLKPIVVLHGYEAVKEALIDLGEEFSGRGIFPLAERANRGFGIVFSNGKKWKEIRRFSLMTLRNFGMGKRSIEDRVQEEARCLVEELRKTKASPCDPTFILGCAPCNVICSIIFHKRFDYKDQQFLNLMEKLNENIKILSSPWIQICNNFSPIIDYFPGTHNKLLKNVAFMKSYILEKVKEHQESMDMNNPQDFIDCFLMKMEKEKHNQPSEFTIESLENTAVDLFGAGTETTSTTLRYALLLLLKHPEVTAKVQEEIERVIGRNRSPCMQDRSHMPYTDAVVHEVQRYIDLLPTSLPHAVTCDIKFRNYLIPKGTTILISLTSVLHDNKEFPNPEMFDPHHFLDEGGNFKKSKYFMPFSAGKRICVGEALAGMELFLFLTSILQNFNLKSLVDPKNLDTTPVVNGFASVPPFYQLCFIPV
On the % scale 0 is the no-effect control and ±100 the full control effect.

| Compound | activity, negative = inhibition | AC50 |
| --- | --- | --- |
| Cc1cc(SCC(=O)c2ccccc2)nc(SCC(=O)c2ccccc2)n1 |  | 0.891 µM (active) |
| CCN(c1ccccc1)S(=O)(=O)c1ccc(NC(=S)NC(=O)c2cccs2)cc1 |  | 1 µM (active) |
| COc1cccc(C2=NOC(C(=O)NCc3ccccc3)C2)c1 (stereo not drawn) | 15.8% |  |
| CCOC(=O)N1CCN(C(=O)c2cccn3c(=O)c4cc(Cl)ccc4nc23)CC1 |  | 8.91 µM (active) |
| Cc1nc2ccccn2c1C(=O)CSc1ccccc1Cl |  | 11.2 µM (active) |
| COCCNc1nc(-c2ccccc2Cl)nc2ccccc12 | 0.695% [at 2.29 µM] |  |
| CC(C)=CCC/C(C)=C/CO/N=C1/C[C@@H](O)[C@@H](O)[C@@H]2[C@@H]3C(=O)N(C4CCCCC4)C(=O)[C@H]3CC[C@H]12 | -5.92% [at 11.4 µM] |  |
| COC(=O)[C@@]1(Cc2ccc(F)cc2)[C@H]2c3cc(C(=O)N4CCCC4)n(CCc4ccc(O)c(O)c4)c3C[C@H]2CN1C(=O)c1ccccc1 |  | 3.16 µM (active) |
| CCN(CC)CCNC(=O)Cn1nc(-c2ccc(C)cc2)ccc1=O | -0.479% |  |
| O=C(O)CN1CCN(Cc2ccccc2Cl)C1=O | -29.3% |  |
| CN(C)CCSCCO | 13.5% [at 11.4 µM] |  |
| Cc1ccc(C(=O)Cn2nnc3c(sc4nc5c(c(-c6ccccc6)c43)CCC5)c2=O)cc1 |  | 3.55 µM (active) |
| Cc1cc2cc(C)c3nnc(SCC(=O)NCc4ccc5c(c4)OCO5)n3c2cc1C | -80.6% |  |
| CN(Cc1cccc2ccccc12)Cc1cccc2ccccc12 | -23.2% [at 11.4 µM] |  |
| O=C(O)[C@@H]1[C@@H](C(=O)Nc2ncccn2)[C@@H]2C=C[C@@H]1O2 | 2.98% [at 11.4 µM] |  |
| CN1CCN(c2nc3c(c(=O)n(C)c(=O)n3C)n2C)CC1 | 0.789% [at 11.4 µM] |  |
| CO[C@H]1COC(=O)[C@H]2CCCN2C(=O)C/C=C\[C@@H](C)[C@H](OC)COC(=O)C/C=C\[C@@H]1C | 13.8% [at 11.4 µM] |  |
| C[C@H](CN(C)C)C(=O)c1ccccc1C(=O)O | 4.19% [at 11.4 µM] |  |
| N#Cc1cccc(-c2nc3cnc(N4CCNCC4)nc3n(C3CC3)c2=O)c1 |  | 0.631 µM (active) |
| CCNc1ncc2nc(CCc3ccccc3)c(=O)n(CCC#N)c2n1 |  | 6.31 µM (active) |
| CSc1nc2ccccc2cc1/C=C(\C#N)c1ccc(Cl)cc1Cl |  | 25.1 µM (active) |
| C[C@@H](C(=O)NCc1cccc2ccccc12)[C@H]1C[C@]1(C)[C@H](NC(=O)OCc1ccccc1)c1ccccc1 |  | 3.16 µM (active) |
| COc1cccc(-c2nccc(NCc3cccnc3)n2)c1 | 0.577% [at 2.29 µM] |  |
